# The entries come from a sample that favours the strongest signals as a whole.
# Key:
# Assay in all cases: glycan array binding signal (z-score within array); higher = stronger binding
# Conditions in all cases: glycan notation: IUPAC condensed, linker removed
# GalNAc4S6S(b1-4)GlcNAc = molecular target: GalNAc4S6S(b1-4)GlcNAc
# How it was run: (§1)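 The binding signal is a Z-score computed within each array. Data were drawn from 3228 arrays in the Consortium for Functional Glycomics database, restricted to those with a known protein sequence. Scores were averaged over arrays of the same protein sequence at different concentrations or buffers, and over linkers, and negative values can be taken as non-binding.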
# GlcA(b1-3)GlcNAc = molecular target: GlcA(b1-3)GlcNAc
# How it was run: as §1
# [1] = molecular target: GlcNAc(b1-3)[GlcNAc(b1-4)][GlcNAc(b1-6)]GlcNAc
# How it was run: as §1
# Kdn(a2-3)Gal(b1-3)GalNAc = molecular target: Kdn(a2-3)Gal(b1-3)GalNAc
# How it was run: as §1
# Kdn(a2-3)Gal(b1-3)GlcNAc = molecular target: Kdn(a2-3)Gal(b1-3)GlcNAc
# How it was run: as §1
# [2] = molecular target: Neu5Ac(a2-3)Gal(b1-3)GalNAc6S
# How it was run: as §1
# [3] = molecular target: Neu5Ac(a2-3)Gal(b1-4)GlcNAc(b1-2)Man(a1-3)[Neu5Ac(a2-3)Gal(b1-4)GlcNAc(b1-2)Man(a1-6)]Man(b1-4)GlcNAc(b1-4)[Fuc(a1-6)]GlcNAc
# How it was run: as §1
# [4] = molecular target: Neu5Ac(a2-3)Gal(b1-4)GlcNAc(b1-3)Gal(b1-4)[Fuc(a1-3)]GlcNAc
# How it was run: as §1
# [5] = molecular target: Neu5Ac(a2-6)Gal(b1-4)GlcNAc(b1-2)Man(a1-3)[Gal(b1-4)GlcNAc(b1-2)Man(a1-6)]Man(b1-4)GlcNAc(b1-4)GlcNAc
# How it was run: as §1
# [6] = molecular target: Neu5Ac(a2-6)Gal(b1-4)GlcNAc(b1-2)Man(a1-3)[GlcNAc(b1-2)Man(a1-6)]Man(b1-4)GlcNAc(b1-4)GlcNAc
# How it was run: as §1
# [7] = molecular target: Neu5Ac(a2-6)GlcNAc(b1-4)GlcNAc
# How it was run: as §1
# [8] = molecular target: Neu5Ac(b2-6)Gal(b1-4)GlcNAc
# How it was run: as §1
# Neu5Gc(a2-6)GalNAc = molecular target: Neu5Gc(a2-6)GalNAc
# How it was run: as §1
# [9] = molecular target: Fuc(a1-2)Gal(b1-3)GalNAc(b1-4)[Neu5Ac(a2-3)]Gal(b1-4)Glc
# How it was run: as §1
# [10] = molecular target: Fuc(a1-2)Gal(b1-3)GlcNAc6S
# How it was run: as §1
# [11] = molecular target: Fuc(a1-2)Gal(b1-3)[Fuc(a1-4)]GlcNAc(b1-2)Man(a1-3)[Fuc(a1-2)Gal(b1-3)[Fuc(a1-4)]GlcNAc(b1-2)Man(a1-6)]Man(b1-4)GlcNAc(b1-4)GlcNAc
# How it was run: as §1
# [12] = molecular target: Fuc(a1-2)[Gal(a1-3)]Gal(b1-3)GlcNAc
# How it was run: as §1
# [13] = molecular target: Fuc(a1-2)[Gal(a1-3)]Gal(b1-4)[Fuc(a1-3)]GlcNAc(b1-3)GalNAc
# How it was run: as §1
# [14] = molecular target: Fuc(a1-2)[GalNAc(a1-4)]Gal(b1-4)GlcNAc
# How it was run: as §1
# [15] = molecular target: Fuc(a1-3)[Gal(b1-4)]GlcNAc(b1-2)Man(a1-3)[Fuc(a1-3)[Gal(b1-4)]GlcNAc(b1-2)Man(a1-6)]Man(b1-4)GlcNAc(b1-4)[Fuc(a1-6)]GlcNAc
# How it was run: as §1
# [16] = molecular target: Fuc(a1-3)[Gal3S(b1-4)]GlcNAc6S
# How it was run: as §1
# [17] = molecular target: Gal(a1-3)Gal(b1-4)[Fuc(a1-3)]GlcNAc(b1-2)Man(a1-3)[Gal(a1-3)Gal(b1-4)[Fuc(a1-3)]GlcNAc(b1-2)Man(a1-6)]Man(b1-4)GlcNAc(b1-4)GlcNAc
# How it was run: as §1
# [18] = molecular target: Gal(a1-4)Gal(b1-4)GlcNAc(b1-3)Gal(b1-4)Glc
# How it was run: as §1
# [19] = molecular target: Gal(b1-3)Gal(b1-4)GlcNAc(b1-2)Man(a1-3)[Gal(b1-3)Gal(b1-4)GlcNAc(b1-2)Man(a1-6)]Man(b1-4)GlcNAc(b1-4)GlcNAc
# How it was run: as §1
# [20] = molecular target: Gal(b1-4)GlcNAc(b1-2)Man(a1-3)Man(b1-4)GlcNAc(b1-4)GlcNAc
# How it was run: as §1
# [21] = molecular target: Gal(b1-4)GlcNAc(b1-2)Man(a1-3)[Gal(b1-4)GlcNAc(b1-2)][GlcNAc(b1-4)]Man(b1-4)GlcNAc(b1-4)GlcNAc
# How it was run: as §1
# [22] = molecular target: Gal(b1-4)GlcNAc(b1-2)Man(a1-3)[Man(a1-6)]Man(b1-4)GlcNAc(b1-4)GlcNAc
# How it was run: as §1
# [23] = molecular target: Gal(b1-4)GlcNAc(b1-2)Man(a1-6)[Man(a1-3)]Man(b1-4)GlcNAc(b1-4)GlcNAc
# How it was run: as §1
# [24] = molecular target: Gal(b1-4)GlcNAc(b1-2)[Gal(b1-4)GlcNAc(b1-6)]Man(a1-6)[Gal(b1-4)GlcNAc(b1-2)Man(a1-3)]Man(b1-4)GlcNAc(b1-4)[Fuc(a1-6)]GlcNAc
# How it was run: as §1
# Gal(b1-6)Gal = molecular target: Gal(b1-6)Gal
# How it was run: as §1
# Gal3S6S(b1-4)GlcNAc6S = molecular target: Gal3S6S(b1-4)GlcNAc6S
# How it was run: as §1
# Gal6S(b1-3)GlcNAc = molecular target: Gal6S(b1-3)GlcNAc
# How it was run: as §1
# Gal6S(b1-4)GlcNAc6S = molecular target: Gal6S(b1-4)GlcNAc6S
# How it was run: as §1
# GalNAc(b1-3)GalNAc = molecular target: GalNAc(b1-3)GalNAc
# How it was run: as §1
# GlcA(b1-3)Gal = molecular target: GlcA(b1-3)Gal
# How it was run: as §1
# [25] = molecular target: GlcNAc(a1-4)Gal(b1-4)GlcNAc
# How it was run: as §1
# [26] = molecular target: GlcNAc(a1-4)Gal(b1-4)GlcNAc(b1-3)Gal(b1-4)GlcNAc(b1-3)Gal(b1-4)GlcNAc
# How it was run: as §1
# [27] = molecular target: GlcNAc(b1-4)GlcNAc(b1-4)GlcNAc(b1-4)GlcNAc(b1-4)GlcNAc
# How it was run: as §1
# [28] = molecular target: Man(a1-2)Man(a1-3)[Man(a1-2)Man(a1-6)]Man(a1-6)[Man(a1-2)Man(a1-2)Man(a1-3)]Man
# How it was run: as §1
# [29] = molecular target: Man(a1-3)[Man(a1-6)]Man(a1-6)[Man(a1-2)Man(a1-3)]Man(b1-4)GlcNAc(b1-4)GlcNAc
# How it was run: as §1
# [30] = molecular target: Man(a1-3)[Man(a1-6)]Man(b1-4)GlcNAc(b1-4)GlcNAc
# How it was run: as §1
# [31] = molecular target: Man(a1-3)[Man(a1-6)]Man(b1-4)GlcNAc(b1-4)[Fuc(a1-6)]GlcNAc
# How it was run: as §1
# [32] = molecular target: Neu5Ac(a2-3)Gal(b1-3)GlcNAc(b1-3)Gal(b1-3)GlcNAc
# How it was run: as §1
# [33] = molecular target: Neu5Ac(a2-3)Gal(b1-3)GlcNAc(b1-6)GalNAc
# How it was run: as §1
# [34] = molecular target: Neu5Ac(a2-3)Gal(b1-4)GlcNAc(b1-2)Man(a1-3)[Neu5Ac(a2-6)Gal(b1-4)GlcNAc(b1-2)Man(a1-6)]Man(b1-4)GlcNAc(b1-4)GlcNAc
# How it was run: as §1
# [35] = molecular target: Neu5Ac(a2-3)Gal(b1-4)GlcNAc(b1-3)Gal(b1-3)GlcNAc
# How it was run: as §1
# [36] = molecular target: Neu5Ac(a2-3)Gal(b1-4)GlcNAc(b1-3)Gal(b1-4)GlcNAc(b1-3)Gal(b1-4)GlcNAc
# How it was run: as §1
# [37] = molecular target: Neu5Ac(a2-6)Gal(b1-4)GlcNAc(b1-2)Man(a1-3)Man(b1-4)GlcNAc(b1-4)GlcNAc
# How it was run: as §1
# [38] = molecular target: Neu5Ac(a2-6)Gal(b1-4)GlcNAc(b1-2)Man(a1-6)[Gal(b1-4)GlcNAc(b1-2)Man(a1-3)]Man(b1-4)GlcNAc(b1-4)GlcNAc
# How it was run: as §1
# [39] = molecular target: Neu5Ac(a2-6)Gal(b1-4)GlcNAc(b1-2)Man(a1-6)[Man(a1-3)]Man(b1-4)GlcNAc(b1-4)GlcNAc
# How it was run: as §1
# [40] = molecular target: Neu5Ac(a2-8)Neu5Ac(a2-8)Neu5Ac(a2-3)Gal(b1-4)Glc
# How it was run: as §1
binder,measurement,setting,value
"PRKCE (Homo sapiens), Q02156 (protein) MVVFNGLLKIKICEAVSLKPTAWSLRHAVGPRPQTFLLDPYIALNVDDSRIGQTATKQKTNSPAWHDEFVTDVCNGRKIELAVFHDAPIGYDDFVANCTIQFEELLQNGSRHFEDWIDLEPEGRVYVIIDLSGSSGEAPKDNEERVFRERMRPRKRQGAVRRRVHQVNGHKFMATYLRQPTYCSHCRDFIWGVIGKQGYQCQVCTCVVHKRCHELIITKCAGLKKQETPDQVGSQRFSVNMPHKFGIHNYKVPTFCDHCGSLLWGLLRQGLQCKVCKMNVHRRCETNVAPNCGVDARGIAKVLADLGVTPDKITNSGQRRKKLIAGAESPQPASGSSPSEEDRSKSAPTSPCDQEIKELENNIRKALSFDNRGEEHRAASSPDGQLMSPGENGEVRQGQAKRLGLDEFNFIKVLGKGSFGKVMLAELKGKDEVYAVKVLKKDVILQDDDVDCTMTEKRILALARKHPYLTQLYCCFQTKDRLFFVMEYVNGGDLMFQIQRSRKFDEPRSRFYAAEVTSALMFLHQHGVIYRDLKLDNILLDAEGHCKLADFGMCKEGILNGVTTTTFCGTPDYIAPEILQELEYGPSVDWWALGVLMYEMMAGQPPFEADNEDDLFESILHDDVLYPVWLSKEAVSILKAFMTKNPHKRLGCVASQNGEDAIKQHPFFKEIDWVLLEQKKIKPPFKPRIKTKRDVNNFDQDFTREEPVLTLVDEAIVKQINQEEFKGFSYFGEDLMP",glycan array binding signal (z-score),GalNAc4S6S(b1-4)GlcNAc,-0.211
same,glycan array binding signal (z-score),GlcA(b1-3)GlcNAc,-0.247
same,glycan array binding signal (z-score),[1],4.39
same,glycan array binding signal (z-score),Kdn(a2-3)Gal(b1-3)GalNAc,-0.132
same,glycan array binding signal (z-score),Kdn(a2-3)Gal(b1-3)GlcNAc,-0.38
same,glycan array binding signal (z-score),[2],-0.364
same,glycan array binding signal (z-score),[3],-0.386
same,glycan array binding signal (z-score),[4],-0.192
same,glycan array binding signal (z-score),[5],0.571
same,glycan array binding signal (z-score),[6],3.58
same,glycan array binding signal (z-score),[7],-0.318
same,glycan array binding signal (z-score),[8],-0.121
same,glycan array binding signal (z-score),Neu5Gc(a2-6)GalNAc,-0.342
Morniga (Morus nigra) (protein) MAGTSTNTQTTGTSQTVEVGLWGGPGGNAWDDGSYTGIREINLSHGDAIGAFSVIYDLNGQPFTGPTHPGNEPSFKTVKITLDFPNEFLVSVSGYTGVLPRLATGKDVIRSLTFKTNKKTYGPYGKEEGTPFSLPIENGLIVGFKGRSGFVVDAIGVHLS,glycan array binding signal (z-score),[9],-0.335
same,glycan array binding signal (z-score),[10],-0.321
same,glycan array binding signal (z-score),[11],-0.19
same,glycan array binding signal (z-score),[12],-0.332
same,glycan array binding signal (z-score),[13],-0.329
same,glycan array binding signal (z-score),[14],-0.34
same,glycan array binding signal (z-score),[15],-0.304
same,glycan array binding signal (z-score),[16],-0.324
same,glycan array binding signal (z-score),[17],0.347
same,glycan array binding signal (z-score),[18],-0.341
same,glycan array binding signal (z-score),[19],4.04
same,glycan array binding signal (z-score),[20],4.3
same,glycan array binding signal (z-score),[21],1.41
same,glycan array binding signal (z-score),[22],4.49
same,glycan array binding signal (z-score),[23],4.24
same,glycan array binding signal (z-score),[24],1.6
same,glycan array binding signal (z-score),Gal(b1-6)Gal,-0.326
same,glycan array binding signal (z-score),Gal3S6S(b1-4)GlcNAc6S,-0.316
same,glycan array binding signal (z-score),Gal6S(b1-3)GlcNAc,-0.338
same,glycan array binding signal (z-score),Gal6S(b1-4)GlcNAc6S,-0.337
same,glycan array binding signal (z-score),GalNAc(b1-3)GalNAc,-0.327
same,glycan array binding signal (z-score),GlcA(b1-3)Gal,-0.333
same,glycan array binding signal (z-score),[25],-0.296
same,glycan array binding signal (z-score),[26],-0.327
same,glycan array binding signal (z-score),[27],-0.335
same,glycan array binding signal (z-score),[28],-0.327
same,glycan array binding signal (z-score),[29],4.19
same,glycan array binding signal (z-score),[30],5.03
same,glycan array binding signal (z-score),[31],4.02
same,glycan array binding signal (z-score),[32],-0.332
same,glycan array binding signal (z-score),[33],-0.299
same,glycan array binding signal (z-score),[34],2.56
same,glycan array binding signal (z-score),[35],-0.325
same,glycan array binding signal (z-score),[36],-0.342
same,glycan array binding signal (z-score),[37],3.66
same,glycan array binding signal (z-score),[38],3.24
same,glycan array binding signal (z-score),[39],4.66
same,glycan array binding signal (z-score),[40],-0.334
